Assay results from PubChem BioAssay (Tox21).
Records with an inconclusive call do not appear. A call without a number means that no potency is given here. Active and inactive are the calls of the source. Calls follow the shape of the dose curve; as a rule, active = well fitted cell-killing curve with a large enough effect in the repeat runs; inconclusive = weak or mixed curves; inactive = flat fitted curve, though single readings scatter.

assay: qHTS assay to identify small molecule antagonists of the TGF-beta/Smad signaling pathway - cell viability counter screen (AID 1346824); details: SBE-bla HEK293T viability, CellTiter-Glo luminescence; series mostly up to 76.8 µM; also: nearly all actives have a fitted effect of over 50% in size
Description: U.S. Tox21 Program National Center for Advancing Translational Sciences [NCATS] NIH Chemical Genomics Center [NCGC] U.S. Environmental Protection Agency [EPA] National Institutes of Environmental Health Sciences [NIEHS] National Toxicology Program [NTP] U.S. Food and Drug Administration [FDA] Tox21 Assay Overview: Transforming growth factor beta (TGF-beta) superfamily consists of a large number of structurally related dimeric proteins that act as hormones or local mediators in regulating a wide range of biological functions. This superfamily includes TGF-betas themselves, the bone morphogenetic proteins (BMPs) and the activins. These ligands induce oligomerization of serine/threonine receptor kinases and phosphorylate the cytoplasmic signaling molecules of Smad protein family. CellSensor SBE-bla HEK 293T cell line (Life Technologies, Carlsbad, CA), responsive to TGF-beta was used to screen Tox21 10K compound library for identification of agonists/antagonists of the Smad signaling pathway. This cell line contains a beta-lactamase reporter gene under control of the Smad binding element (SBE) stably integrated into HEK 293T cells. Also cytotoxicity of the compounds was tested in parallel by measuring the cell viability using CellTiter-Glo assay system in the same wells.
Tox21 Assay Protocol Summary: SBE-bla HEK 293T cells were dispensed at 4,000/well in 5 uL of assay medium into black wall/clear-bottom 1536-well plates using a Multidrop Combi (ThermoFisher Scientific, Waltham, MA) dispenser. After the assay plates were incubated at 37 C and 5% CO2 for an overnight, 23 nL of compounds dissolved in DMSO, positive controls or DMSO only was transferred to the assay plate by a Pintool station (Kalypsys, San Diego, CA). Compound transfer was followed by the addition of 1 uL of 0.25 ng/mL TGF-beta1 or assay buffer using two separate tips of Flying Reagent Dispenser (FRD, Aurora Discovery, San Diego, CA). The assay plates were incubated at 37 C and 5% CO2 for 5 hr. One uL of LiveBLAzer B/G FRET substrate (Life Technologies) was added using a Flying Reagent Dispenser (FRD, Aurora Discovery, San Diego, CA) and the plates were incubated at room temperature for 2 hr. Fluorescence intensity (405 nm excitation, 460 nm and 530 nm emissions) was measured using an Envision plate reader (PerkinElmer, Shelton, CT). For cytotoxicity read, 4 uL of CellTiter-Glo reagent (Promega Corporation, Madison, WI) was added to each well of the assay plates using FRD. After 30 min incubation at room temperature, the luminescence intensity was measured using ViewLux plate reader (PerkinElmer).

| Structure (SMILES) | Potency |
| --- | --- |
| OCCOCCN1CCN(C2=Nc3ccccc3Sc3ccccc32)CC1 | inactive |
| COc1ccc2cc([C@H](C)C(=O)O)ccc2c1 | inactive |
| C#C[C@]1(O)CC[C@H]2[C@@H]3CCC4=CC(=O)CC[C@@H]4[C@H]3CC[C@@]21C | inactive |
| O=[N+]([O-])c1ccc(/C=C/c2ccc([N+](=O)[O-])cc2S(=O)(=O)O)c(S(=O)(=O)O)c1 | inactive |
| Cc1cc(C)c(C)cc1C | inactive |
| O=C(O)[C@H](O)[C@@H](O)[C@H](O)[C@H](O)CO | inactive |
| c1ccc(OCCOc2ccccc2)cc1 | inactive |
| COc1ccc(NC(C)=O)cc1N | inactive |
| NNc1nncc2ccccc12 | inactive |
| CC(C)(C)[C@@H](O)[C@@H](Cc1ccc(Cl)cc1)n1cncn1 | inactive |
| CCCCCCCCCCCCOCCO | inactive |
| N[C@@H](Cc1cc(I)c(Oc2cc(I)c(O)c(I)c2)c(I)c1)C(=O)O | inactive |
| CCCCC(CC)COC(=O)CS (stereo not given) | inactive |
| Nc1ccccc1[N+](=O)[O-] | inactive |
| CC[C@H](C)C(=O)O[C@H]1C[C@@H](C)C=C2C=C[C@H](C)[C@H](CC[C@@H]3C[C@@H](O)CC(=O)O3)[C@H]21 | inactive |
| CCc1ccc(CCOc2ccc(CC3SC(=O)NC3=O)cc2)nc1 (stereo not given) | inactive |
| CCCCC(CC)COC(=O)CCCCC(=O)OCC(CC)CCCC (stereo not given) | inactive |
| COCCCOc1ccnc(CS(=O)c2nc3ccccc3[nH]2)c1C (stereo not given) | inactive |
| CN(C)CCC(c1ccc(Cl)cc1)c1ccccn1 (stereo not given) | inactive |
| CCCCCCCCCCCCc1ccccc1 | inactive |

| Structure (SMILES) | Potency |
| --- | --- |
| O=C(CC(C(=O)OC1CCCCC1)S(=O)(=O)O)OC1CCCCC1 (stereo not given) | inactive |
| O=C(O)CCCCCCCCCCC(=O)O | inactive |
| O=C(O)CC(C(=O)O)C(CC(=O)O)C(=O)O (stereo not given) | inactive |
| CC1=C(C)S(=O)(=O)CCS1(=O)=O | inactive |
| CCCCC(CC)CO (stereo not given) | inactive |
| CCCCC(CC)COC(=O)C(C#N)=C(c1ccccc1)c1ccccc1 (stereo not given) | inactive |
| c1ccc2scnc2c1 | inactive |
| CC(C)c1ccc(S(=O)(=O)O)cc1 | inactive |
| COc1cc(Cc2cnc(N)nc2N)cc(OC)c1OC | inactive |
| CC(=O)Nc1cccc(O)c1 | inactive |
| Cc1cnc(C(=O)NCCc2ccc(S(=O)(=O)NC(=O)NC3CCCCC3)cc2)cn1 | inactive |
| C[C@H]1C[C@@H]2[C@H]([C@@H](O)C[C@@]3(C)[C@H]2CC[C@]3(O)C(=O)CO)[C@@]2(C)C=CC(=O)C=C12 | inactive |
| CCCCCOC(C)=O | inactive |
| CCC(O)OCCCOC (stereo not given) | inactive |
| CCCCCCCC(=O)OC | inactive |
| O=C1CCC(N2C(=O)c3ccccc3C2=O)C(=O)N1 (stereo not given) | inactive |
| CCCCCCOCCO | inactive |
| C/C=C1/CC2C=CC1C2 (stereo not given) | inactive |
| CN(C)CCC(c1ccccc1)c1ccccn1 (stereo not given) | inactive |
| OCc1cccnc1 | inactive |
